D1 antag: antagonists of human D1 dopamine receptor; AID 504652; activity change, negative = inhibition, % at 10 µM; P21728; 360,000 tested, 3.2% active; HEK293 TREx D1 cells, calcium flux, dopamine EC80; hits give low values; in the data active means activity change below about -30%; further: on the % scale 0 is the no-effect control and ±100 the full control effect
Target sequence (P21728 whole entry, looked up): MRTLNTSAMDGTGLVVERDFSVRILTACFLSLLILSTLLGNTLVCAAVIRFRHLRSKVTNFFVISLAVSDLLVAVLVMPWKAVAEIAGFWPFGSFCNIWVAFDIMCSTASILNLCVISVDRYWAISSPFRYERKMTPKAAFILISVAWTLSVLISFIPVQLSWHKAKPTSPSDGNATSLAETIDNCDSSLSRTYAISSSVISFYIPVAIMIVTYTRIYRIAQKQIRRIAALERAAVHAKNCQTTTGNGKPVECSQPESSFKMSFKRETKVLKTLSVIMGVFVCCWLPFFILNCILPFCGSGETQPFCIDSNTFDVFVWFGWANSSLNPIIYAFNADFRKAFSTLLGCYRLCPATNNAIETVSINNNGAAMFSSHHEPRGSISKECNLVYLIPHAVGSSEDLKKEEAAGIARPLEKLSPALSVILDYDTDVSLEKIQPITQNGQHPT
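Tetracycline-induced HEK293 T-REx cells with force-coupled D1 receptor were loaded with a no-wash calcium dye. Compound was added after a 10 s baseline and read kinetically for 180 s; EC80 dopamine was then added and calcium flux followed another 180 s.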
TRHR PAM: allosterically enhances the human TRH receptor | enhancement, % at 2 µM | 360,000 tested, 0.66% active | TRHR cells, fluo-8 calcium fluorescence, EC20 TRH enhancement | AID 493056 | P34981; in the data active means enhancement above about 30%; further: 0% is about no effect
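TRHR-expressing cells loaded with fluo-8 calcium dye were read kinetically (ex 480/em 530) during compound addition, then stimulated with an EC20 of TRH (10 nM final). Enhancement of the Gq-mediated intracellular calcium response was scored.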
D1 ag: human D1 receptor agonism; P21728; HEK293 T-REx D1 cells, calcium flux, agonist mode; activation, % at 2 µM; 360,000 tested, 1% active; further: 0% is about no effect
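Inducible HEK293 T-REx D1 cells, force-coupled to calcium signalling, were plated at 4000 cells/well with tetracycline and held overnight at 30 C. After no-wash calcium dye loading, compound-evoked calcium rise over 180 s flagged agonists.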
TRHR agonist: agonists of human TRH receptor. TRHR cells, calcium flux fluo-8, FDSS agonist mode. activation, % at 2 µM. 360,000 tested, 0.18% active. AID 493084; further: 0% is about no effect
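Agonist-mode FDSS calcium read (Ex 480/Em 530, 1 s cycles) in 1536-well TRHR cells with fluo-8 dye, after 10-cycle baseline and 23 nL compound addition; TRH at EC20 (10 nM final) added afterwards for the enhancer phase.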
D1 PAM: enhances dopamine response at the human D1 receptor. potentiation, % at 10 µM. AID 504651. HEK293 TREx D1 cells, calcium flux, dopamine EC20 potentiation. 360,000 tested, 0.036% active. P21728; in the data active means potentiation above about 30%; further: 0% is about no effect
An asterisk follows results filed as active; . = not tested or not shown. An excerpt weighted towards active compounds, which were near 4.6% of everything screened. Unless noted, no stated cut-off is given here; in the data, active means activation above about 30%; inactive means the rest.

SMILES	D1 antag	TRHR PAM	D1 ag	TRHR agonist	D1 PAM
COc1ccc(/C=c2\s/c(=C/C(=O)c3ccc(C)cc3)[nH]c2=O)cc1OC	-6.4	7.0	64.3*	36.1*	-6.3
Cc1oc(-c2ccc(F)cc2)nc1CN1CCCC(C(=O)N2CCOCC2)C1 (stereo unspecified)	-11.5	2.1	-0.1	0.6	-3.4
COc1cc(CNCCc2ccccc2)cc(Br)c1OCC(=O)Nc1ccccc1C	-15.6	5.1	51.1*	1.3	-2.6
CCOC(=O)c1nn(-c2ccc(F)cc2)c(=O)cc1OCC(=O)Nc1cccc(C)c1	1.4	-8.3	10.8	0.1	-5.8
COc1ccc(COC(=O)Nc2cc3c(C(F)(F)F)nn(C)c3s2)cc1	-17.7	30.4*	2.6	-0.4	-6.2
CCOC(=O)c1cc(C)n(CC2CCC(C(=O)Nc3ccc(OC)c(OC)c3)CC2)c1C (stereo unspecified)	-18.1	3.0	2.2	0.2	-1.8
CC1CCCC(C)N1CCCNC(=O)CN1C(=O)c2cccnc2Oc2ccc(Cl)cc21 (stereo unspecified)	3.0	8.6	4.2	0.3	7.1
Cc1ccc(Cc2cnc(NC(=O)c3ccc4c(c3)CC(c3ccccc3)OC4=O)s2)cc1 (stereo unspecified)	-31.5*	2.2	0.7	-0.7	-2.6
Cc1nc(-n2[nH]c3c(c2=O)CCCC3)[nH]c(=O)c1Cc1ccccc1	-3.3	3.8	61.4*	-0.2	0.6
Cc1cc(C)n2nc(SCN3C(=O)c4ccccc4C3=O)nc2n1	-32.9*	-9.5	1.0	-2.7	0.3
Cc1cccc(C(=O)NC(=S)NNC(=O)Cc2ccccc2)c1	-13.1	0.5	71.8*	10.4	-0.9
CC(=O)c1[nH]c(C)c(C(=O)NCc2ccc(Cl)cc2)c1C	2.3	-3.1	38.8*	-0.7	-1.2
CCOc1ccc(CNS(=O)(=O)c2cc(CN3C(=O)c4cccnc4C3=O)ccc2OC)cc1	-54.0*	2.0	-0.9	-0.5	2.6
O=c1c2ccccc2nc(CSc2nnnn2-c2ccccc2)n1-c1ccccc1Cl	-35.3*	-0.9	2.9	-0.4	-1.1
CCN(CC)C(=O)C1CCN(S(=O)(=O)c2ccc3oc4ccccc4c3c2)CC1	-35.5*	-3.6	7.2	-0.3	2.4
CSc1ccc(C2c3c(oc4cc(C)cc(C)c4c3=O)C(=O)N2Cc2ccco2)cc1 (stereo unspecified)	-10.0	-4.3	-0.2	0.2	4.3
Cc1cccc(S(=O)(=O)Nc2cccc3c2C(=O)c2ccccc2-3)c1	2.6	-8.0	49.7*	19.7	1.7
CCOc1ccc(S(=O)(=O)NCCC(=O)NCC(c2ccc(OC)cc2)N2CCCCC2)cc1 (stereo unspecified)	2.7	12.2	2.0	-0.2	-1.9
Cc1c(C(=O)N2CCN(c3ccc([N+](=O)[O-])cc3)CC2)sc2ncn(CC(=O)N3CCOCC3)c(=O)c12	8.9	10.7	53.6*	-1.7	.
CC(Oc1cccc(Cl)c1)C(=O)Nc1ccc(S(=O)(=O)N(C)C2CCN(C)CC2)cc1 (stereo unspecified)	-61.6*	0.0	93.8*	3.5	-8.5
CCc1nnc(NS(=O)(=O)c2ccc(NC(=S)NC(=O)c3ccc(Br)cc3)cc2)s1	-11.9	34.9*	1.9	-0.3	-4.8
O=C(OCn1nnc2ccccc2c1=O)c1ccc(O)cc1	-7.9	1.8	3.1	0.2	-2.9
COc1ccc(C(=O)COC(=O)C2CCN(S(=O)(=O)c3cccc4cccnc34)CC2)cc1	-69.9*	7.0	4.9	0.8	-5.6
O=C(Nc1ccncc1NC(=O)c1cccc([N+](=O)[O-])c1)c1cccc([N+](=O)[O-])c1	-7.9	6.6	0.2	0.0	-1.6
CC(=O)Cc1nsc(NC(=O)c2ccc(-c3cc(C(F)(F)F)ccc3Cl)o2)n1	-32.6*	0.4	2.3	-0.2	-3.8
SMILES	D1 antag	TRHR PAM	D1 ag	TRHR agonist	D1 PAM
CC1(C)CC(=O)c2cc(N=C/C(C(=O)c3ccccc3)=C(\O)c3ccccc3)c(=O)oc2C1	7.8	0.5	3.4	-1.8	4.8
CCOc1ccc(/C=C/c2nc(C#N)c(NC3CCCCC3)o2)cc1	-37.8*	-7.3	5.2	-1.2	0.1
COc1ccc(NC(=O)N2CCC(c3nc(-c4cccs4)no3)CC2)cc1	-22.0	-2.5	1.5	0.2	-6.5
COc1cc(S(=O)(=O)N2CCCCC2)ccc1NC(=O)c1ccccc1Cl	-17.7	-0.7	2.0	-0.6	-3.3
CN(CCOc1ccc(Cl)cc1)CC(O)c1ccccc1 (stereo unspecified)	-6.1	-9.5	33.3*	-1.7	-5.3
COc1ccccc1NC(=O)CSc1nc2ccccc2cc1Cc1ccccc1	-32.8*	-8.0	6.4	0.4	-2.9
O=C(NC1CCCCC1)C1CCN(S(=O)(=O)c2cccc3cccnc23)CC1	-65.3*	-2.5	2.6	-0.3	-8.9
Cc1cc(C=O)c(C)n1-c1cc(C(=O)O)cc(C(=O)O)c1	1.1	-1.1	2.5	0.2	11.1
O=C(CN(Cc1ccc(Cl)cc1)C(=O)c1csnn1)NCc1ccccc1	-1.6	6.9	4.8	0.0	.
CCOC(=O)N/N=C\c1ccc(OC(=O)c2ccc3c(c2)OCO3)cc1	-24.8	-4.4	3.4	0.1	-3.0
Cc1ccsc1/C=N/NC(=O)CNC(=O)c1ccccc1	-47.2*	-2.7	0.0	1.1	-1.6
COc1ccc(C(=O)N/N=C(\C)c2cccc(NC(=O)c3ccc(F)cc3)c2)c(OC)c1	-36.8*	-1.0	4.8	-0.2	-4.8
CCc1ccc(C(=O)OCC(=O)NCCNC(=O)COC(=O)c2ccc(CC)cc2)cc1	7.3	2.3	-0.1	0.3	5.2
CC(C)N(c1ccccc1)c1ccc(NC(=O)C2CCCO2)cc1 (stereo unspecified)	-8.6	1.6	1.2	-0.2	-4.6
O=C1c2ccccc2C(=O)N1CC(O)COc1ccc(Cl)cc1 (stereo unspecified)	-30.5*	10.1	-0.3	-0.7	-10.2
CCN(CC)CCN1C(=O)C(=O)/C(=C(/O)c2ccc(OC)cc2)C1c1ccco1 (stereo unspecified)	-34.0*	-5.4	1.7	0.4	0.3
Nc1c(C(=O)Nc2ccccc2)nnn1Cc1ccc(F)cc1Cl	-31.4*	0.1	88.2*	16.1	2.5
COc1ccccc1-c1nnc(SCC(=O)Nc2ccc(Cl)cc2Cl)o1	-21.9	-2.2	5.3	-0.5	-2.6
O=C(c1cccc(F)c1)N1CCN(C(=O)c2cc3nc(-c4ccco4)cc(C(F)(F)F)n3n2)CC1	4.7	-0.2	3.5	-1.1	.
CC(C)=CCN1CCN(Cc2ccc(C#CC(C)(C)O)cc2)CC1CCO (stereo unspecified)	-5.0	-9.7	1.7	0.7	-2.8
COc1ccc(CCC(=O)NCc2ccc3c(c2)OCO3)cc1	-2.5	13.4	-0.3	-0.3	-1.9
COc1ccc(/C=C/C(=O)c2ccccc2)cc1COc1ccccc1F	10.0	4.0	38.1*	-0.3	2.3
CCC1CCC(N2CCN(c3ccc([N+](=O)[O-])cc3)CC2)CC1 (stereo unspecified)	-16.3	-1.0	1.1	0.0	-4.5
